Measured values: PubChem BioAssay (NCATS)
Records with an inconclusive call do not appear. Where a call stands in place of a potency, no number is given. Active and inactive are the calls of the source. Calls come from the whole dose curve; as a rule, active = well fitted cell-killing curve with a large enough effect; inconclusive = small, poorly fitted or top-dose-only effect, or effect the other way; inactive = flat fitted curve, though single readings scatter.

Test system: HeLa
Assay: Primary qHTS to identify gynecologic anti-cancer compounds using libraries of approved drugs and bioactive compounds (AID 1345084); note: nearly all actives have a fitted effect of over 55% in size
Conditions: Gynecologic cancer cell panel viability, ATPlite luminescence, 48 h; series mostly up to 57.5 µM
Summary of the method: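 Cells, 1,000 per well, plated 16 h, then exposed 48 h at 37 C to compounds. Viability by ATPlite luminescence after 15 min at room temperature.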

With O=C(/C=C/c1ccc(O)cc1)O[C@H]1[C@@H]2C=CO[C@@H](O[C@@H]3O[C@H](CO)[C@@H](O)[C@H](O)[C@H]3O)[C@@H]2[C@@]2(CO)O[C@@H]12 as the molecule, how does the Potency read?
Its Potency is “inactive”.

With COCCN(C)Cc1ccc2nc3sc(C(=O)N(C)C4CCCCC4)cn3c2c1 as the molecule, how does the Potency read?
Its Potency is “inactive”.

How did the Potency turn out when CC12CCC3c4ccc(O)cc4CCC3C1CCC2OC1OC(C(=O)O)C(O)C(O)C1O (stereo not given) was run?
The Potency was “inactive”.

With COc1cc(CCc2ccccc2)c(C(=O)O)c2c1CC(C(C)(C)O)O2 (stereo not given) as the molecule, how does the Potency read?
The Potency was “inactive”.

Which Potency does the source give for OCc1ccccc1O[C@@H]1O[C@H](CO)[C@@H](O)[C@H](O)[C@H]1O here?
Its Potency is “inactive”.

With CC/C=C\C[C@H]1C(=O)C=C[C@@H]1CCCCCCCC(=O)O as the molecule, how does the Potency read?
The Potency was “inactive”.

CC(NC(=O)CC(=O)O)c1nc2ccccc2c(=O)[nH]1 (stereo not given) was tested. Which Potency did it give?
Its Potency is “inactive”.

With C[C@@H]1CC[C@]2(C(=O)O)CC[C@]3(C(=O)O)C(=CCC4[C@@]5(C)CC[C@H](O[C@@H]6O[C@@H](C)[C@H](O[C@@H]7O[C@H](CO)[C@@H](O)[C@H](O)[C@H]7O)[C@@H](O)[C@H]6O)C(C)(C)C5CC[C@]43C)C2[C@H]1C (stereo not given in full) as the molecule, how does the Potency read?
The Potency was “inactive”.

How did the Potency turn out when COc1ccc(C)c2sc(NC(=O)c3ccncc3)nc12 was run?
Its Potency is “inactive”.

With NCCOCCOCCNC(=O)Cc1ccc(Nc2nc(NCc3ccc(F)cc3)nc(NCC3CCCCC3)n2)cc1 as the molecule, how does the Potency read?
The Potency was “inactive”.

How did the Potency turn out when Nc1nonc1C(=Nc1ccc(F)c(Cl)c1)NO was run?
The Potency was “inactive”.

With CNC(=O)c1ccc2cc([C@@]3(O)CCn4cncc43)ccc2c1 as the molecule, how does the Potency read?
Its Potency is “inactive”.

How did the Potency turn out when O=C1NCc2nc3ccccc3c(=O)n2C1Cc1c[nH]c2ccccc12 (stereo not given) was run?
The Potency was “inactive”.

How did the activity change, negative = cytotoxicity turn out when CCCCCCc1cccc(NC(=O)[C@H](N)CCP(=O)(O)O)c1 was run?
The activity change, negative = cytotoxicity was 2.94% [at 11.6 µM] (inactive).

With CC1CCC2C(C)(C)CC(C)(CO)C2(O)C1C(=O)O (stereo not given) as the molecule, how does the Potency read?
The Potency was “inactive”.

For CC(C)(C)NCC(O)COc1cccc2c1CCCC2=O (stereo not given), which Potency is on record?
The Potency was “inactive”.

For COC(=O)C1=CO[C@@H](O[C@@H]2O[C@H](CO[C@@H]3O[C@H](COC(=O)/C=C/c4ccc(O)cc4)[C@@H](O)[C@H](O)[C@H]3O)[C@@H](O)[C@H](O)[C@H]2O)[C@@H]2C(CO)=CC[C@H]12, which Potency is on record?
Its Potency is “inactive”.

Which activity change, negative = cytotoxicity does the source give for C=CC(C)(O)CC/C=C(\C)C(=O)OCC1OC(OC2CCC3(C)C(CCC4(C)C3CC=C3C5CC(C)(C)C(O)CC5(C(=O)O)CCC34C)C2(C)C)C(O)C(OC2OC(CO)C(O)C(OC3OC(CO)C(O)C(OC4OC(COC5OC(CO)C(O)C(O)C5O)C(O)C(O)C4O)C3O)C2O)C1O (stereo not given) here?
Its activity change, negative = cytotoxicity is 3.26% [at 6.55 µM] (inactive).

For COC1C=C([C@@H]2CC=C3[C@@]4(C)C(CC[C@]32C)[C@@]2(C)C=CC(=O)C(C)(C)C2C[C@H]4OC(C)=O)C(=O)O1 (stereo not given in full), which Potency is on record?
Its Potency is “inactive”.

Cc1c(N2C(=O)c3ccc(C(=O)O)cc3C2=O)c(=O)n(-c2ccccc2)n1C was tested. Which Potency did it give?
Its Potency is “inactive”.

With CC[C@H]1OC(=O)[C@H](C)[C@@H](OC2C[C@@](C)(OC)[C@@H](O)[C@H](C)O2)[C@H](C)[C@@H](OC2O[C@H](C)C[C@H](NC)[C@H]2O)[C@](C)(O)C[C@@H](C)CN(C)[C@H](C)[C@@H](O)[C@]1(C)O (stereo not given in full) as the molecule, how does the Potency read?
Its Potency is “inactive”.

How did the Potency turn out when C=C1C2(CCC(=O)OC2(C)C)CC(OC(=O)/C(C)=C/C)C2(C)C13OC14C(=O)OC(C)(C(=O)C12C(=O)OC4C)C3OC(C)=O (stereo not given) was run?
The Potency was “inactive”.

How did the Potency turn out when C=C1C(=O)OC2/C=C(\C)CC/C=C(\C(=O)O)CC/C=C(\C)CCC12 (stereo not given) was run?
Its Potency is “inactive”.

How did the Potency turn out when CC(C)c1nc(N(C)S(C)(=O)=O)nc(-c2ccc(F)cc2)c1/C=C/[C@@H](O)C[C@@H](O)CC(=O)O was run?
Its Potency is “inactive”.

How did the Potency turn out when C=C1C[C@]23C[C@H]1CC[C@H]2[C@@]12C=C[C@H](O)[C@@](C)(C(=O)O1)[C@H]2[C@@H]3C(=O)O was run?
The Potency was “inactive”.

For COC1C2=C(COC2=O)C2(C)CCCC(C)(CO)C2C1OC(=O)c1ccccc1 (stereo not given), which Potency is on record?
The Potency was “inactive”.

How did the Potency turn out when CC1CCCC2OC2C(=O)c2c(O)cc(O)cc2CC(=O)O1 (stereo not given) was run?
The Potency was “inactive”.

Which Potency does the source give for C[C@@H]1C(=O)O[C@H]2CC34[C@H]5C[C@@H](C(C)(C)C)C36[C@@H](OC(=O)[C@@H]6O)O[C@@]4(C(=O)O5)[C@]21O (stereo not given in full) here?
Its Potency is “inactive”.

How did the Potency turn out when CC(C)C(C#N)O[C@@H]1O[C@H](CO[C@@H]2OC[C@](O)(CO)[C@H]2O)[C@@H](O)[C@H](O)[C@H]1O (stereo not given in full) was run?
Its Potency is “inactive”.

Which Potency does the source give for CC[C@H]1OC(=O)[C@H](C)[C@@H](O[C@H]2C[C@@](C)(OC)[C@@H](O)[C@H](C)O2)[C@H](C)[C@@H](O[C@@H]2O[C@H](C)C[C@H](N(C)C)[C@H]2O)[C@@](C)(O)C[C@@H](C)[C@@H]2N[C@@H](COCCOC)OC([C@H]2C)[C@]1(C)O here?
The Potency was “inactive”.
